Active and inactive are the calls of the source. The calls were made as follows: active = hit-call score of the fitted dose curve at least 0.9, where 1 is the maximum; inactive = score below 0.9.

Chain of X-box-binding protein 1 (Homo sapiens) (P17861 whole entry, looked up): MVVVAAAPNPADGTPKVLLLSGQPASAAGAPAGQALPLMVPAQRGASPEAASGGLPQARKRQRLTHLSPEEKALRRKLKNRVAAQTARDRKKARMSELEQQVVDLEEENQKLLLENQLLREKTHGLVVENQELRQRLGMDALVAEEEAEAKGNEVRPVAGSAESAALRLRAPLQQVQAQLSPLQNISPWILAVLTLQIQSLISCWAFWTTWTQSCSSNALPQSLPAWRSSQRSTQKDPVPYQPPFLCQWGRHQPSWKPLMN

The test has as its target X-box-binding protein 1 (Homo sapiens) (UniProt P17861). As to the kind of experiment: ATG_Xbp1_CIS: Attagene CIS-FACTORIAL HepG2 Assay for human X-box Binding Protein 1 (XBP1) (AID 2282972). Conditions: HepG2 XBP1 cis-element reporter, Attagene multiplex; actives raise or lower the signal. The method, then:
ATG_CIS is a cell-based, multiplexed-readout assay that uses HepG2, a human liver cell line, with measurements taken at 24 hours after chemical dosing in a 24-well plate.ATG_Xbp1_CIS is one of 52 assay component(s) measured or calculated from the ATG_CIS assay. It is designed to make measurements of mRNA induction, a form of inducible reporter, as detected with fluorescence intensity signals by Reverse transcription polymerase chain reaction (RT-PCR) and Capillary electrophoresis technology.Data from the assay component ATG_Xbp1_CIS was analyzed into 1 assay endpoint. This assay endpoint, ATG_Xbp1_CIS, was analyzed with bidirectional fitting relative to DMSO as the negative control and baseline of activity. Using a type of inducible reporter, measures of mRNA for gain or loss-of-signal activity can be used to understand the reporter gene at the transcription factor-level as they relate to the gene XBP1. Furthermore, this assay endpoint can be referred to as a primary readout, because this assay has produced multiple assay endpoints where this one serves a reporter gene function. To generalize the intended target to other relatable targets, this assay endpoint is annotated to the dna binding intended target family, where the subfamily is basic leucine zipper.
Human liver HepG2 cells are transiently transfected with multiple reporter transcription units (MRTUs) in 6-well plates using FuGene 6 reagent (Roche; 3 ml FuGene/1 mg DNA). The MRTU constructs are regulated by a cis-regulating element (promoter). […] A major difference between the CIS and TRANS system is that in CIS activities of endogenous TFs are measured, whereas the TRANS assay evaluates changes in activities of exogenous, chimeric NR-Gal4 proteins. […] At the end of 24 hour incubation, total RNA was isolated using TriZol reagent (Invitrogen). The isolated RNA is then reverse-transcribed using oligo(dT) primer and Mo-MLV reverse transcriptase (Invitrogen) with DNAse I (Ambion) treatment for 30 min. The one-tenth of the produced cDNA was amplified by PCR using Taq DNA polymerase (Invitrogen) and two reporter sequence-specific primers. The PCR products were fluorescently labeled by primer extension with 6-arboxyfluorescein (6-FAM) 5'-labeled reporter sequence-specific primer (2 min at 95 C, 20 s at 68 C and 10 min at 72 C) and these products were digested with 5U of HpaI (New England Biolabs) for 2h at 37 C. The fragments were purified using Qiaquick PCR columns (Qiagen), analyzed on an ABI 3130xL genetic analyzer (Applied Biosystems) with peak positions identified by using a set of X-rhodamine (ROX)-labeled MapMarker1000 molecular weight standards (BioVentures). The raw capillary electrophoresis data was processed using Attagraph software (Attagene).
`C=C(C)C(=O)OCC(F)(F)C(F)(F)C(F)(F)F`: the call was inactive.

For the compound `Nc1cc(Cl)c(N)c(Cl)c1`, the compound was classed as inactive.

As to `OCC(F)(F)C(F)(F)C(F)(F)C(F)(F)C(F)(F)C(F)(F)F`, the compound was called inactive.

In the case of `N=C(N)C(F)(F)C(F)(F)C(F)(F)C(F)(F)C(F)(F)C(F)(F)C(F)(F)F`, the result was inactive.

Regarding `CC(C)c1ccccc1N`, the result was inactive.

As for `CCCCC(CC)COP(=O)(O)OCC(CC)CCCC` (stereo not given), the compound was called inactive.

As for `C1COCCN1`, the outcome was inactive.

`O=C(Cl)C(F)(F)C(F)(F)C(F)(F)C(F)(F)C(F)(F)C(F)(F)C(F)(F)C(F)(F)F`: the AC50 was 41.9 µM (active).

In the case of `C(=C(c1ccccc1)c1ccccc1)c1ccccc1`, the outcome was inactive.

Consider `OCCCC(F)(F)C(F)(F)C(F)(F)F`, for which the outcome was inactive.

Consider `FC(F)(F)C(F)(F)C(F)(F)N(C(F)(F)C(F)(F)C(F)(F)F)C(F)(F)C(F)(F)C(F)(F)F`, for which the result was inactive.

For the compound `CNC(=S)NC`, the result was inactive.

For the compound `O=C(O)C(F)(F)C(F)(F)C(F)(F)C(F)(F)C(F)(F)C(F)(F)C(F)(F)C(F)(F)C(F)(F)C(F)(F)C(F)(F)C(F)(F)C(F)(F)F`, the call was inactive.

In the case of `Cc1cc(C)cc(O)c1`, the outcome was inactive.

Regarding `NC(=O)C(F)(F)C(F)(F)C(F)(F)C(F)(F)F`, the call was inactive.

With `CCCCCCS`, the call was inactive.

Consider `Oc1ccc(Nc2ccccc2)cc1`, for which the compound was classed as inactive.

For the compound `COC(OC(C)=O)c1ccccc1` (stereo not given), the result was inactive.

On to `Nc1ccc(S(=O)(=O)Nc2nccs2)cc1`, for which the result was inactive.

For `CCO[Si](CCC(F)(F)C(F)(F)C(F)(F)C(F)(F)C(F)(F)C(F)(F)F)(OCC)OCC`, the compound was classed as inactive.

`CC(=O)Nc1ccc(N=Nc2cc(C)ccc2O)cc1`: the result was inactive.

With `C=CC/C=C/C/C=C/C/C=C/C`, the result was inactive.

As for `CC(C)OC(=O)c1ccccc1C(=O)OC(C)C`, the compound was classed as inactive.

Take `FC(F)(F)C(F)(F)C(F)(F)C(F)(F)C(F)(F)C(F)(F)CCS`: the compound was classed as inactive.

Turning to `O=S(=O)(O)C(F)(F)C(F)(F)C(F)(F)C(F)(F)C(F)(F)C(F)(F)C(F)(F)F`, the compound was called inactive.

As to `FC(F)(F)C(F)(F)C(F)(F)CI`, the call was inactive.

Consider `O=C(C=Cc1ccccc1)OCC=Cc1ccccc1`, for which the outcome was inactive.

Turning to `CCCCCC=O`, the result was inactive.

Consider `FC(F)(F)C(F)(F)C(F)(F)C(F)(F)C(F)(F)C(F)(F)C(F)(F)I`, for which the compound was called inactive.

As for `CC(C)(C)C(=O)CC(=O)C(F)(F)C(F)(F)C(F)(F)F`, the outcome was inactive.

`O=C(O)C(F)(F)C(F)(F)C(F)F`: the outcome was inactive.

On to `CCc1c(Br)c(Br)c(Br)c(Br)c1Br`, for which the call was inactive.

On to `Cc1ccc(S(=O)(=O)NCl)cc1`, for which the call was inactive.

On to `CCCCCCC(C)OC(=O)CCCCC(=O)OC(C)CCCCCC` (stereo not given), for which the outcome was inactive.

Regarding `O=C(O)C(F)(F)C(F)(F)C(F)(F)C(F)(F)F`, the call was inactive.

As to `CCN(Cc1cccc(S(=O)(=O)O)c1)c1ccc(C(=C2C=CC(=[N+](CC)Cc3cccc(S(=O)(=O)O)c3)C=C2)c2ccc(O)cc2S(=O)(=O)[O-])cc1`, the compound was classed as inactive.

`CCCCNc1ccccc1`: the compound was called inactive.

On to `Cc1ccc(S(=O)(=O)OCC(F)(F)C(F)(F)C(F)(F)C(F)(F)C(F)(F)C(F)F)cc1`, for which the compound was called inactive.

Turning to `CS(C)(=O)=O`, the compound was classed as inactive.

As to `CC(CCl)OP(=O)(OC(C)CCl)OC(C)CCl` (stereo not given), the compound was called inactive.

What is called AC50 is the midpoint of the concentration-response curve, whichever way the signal moves.

The values are drawn from PubChem BioAssay (EPA / NIEHS).
